Several values for one entry are separate records, joined by “and”; a condition that tells them apart may be missing. Equal values may be shown once. Results filed as inconclusive are left out. Activity calls are given as the source filed them. The call rests on the fitted dose curve; in most records, active means well fitted curve in the direction sought with a large enough effect in the repeat runs; inconclusive means weak or mixed curves; inactive means no such curve, though single readings can be large; an effect the other way counts as inactive or inconclusive.
Assays:
[1] = qHTS RealTime-Glo MT Cell Viability Assay in HEK293 cells - 16 hour (AID 1224872); further: nearly all actives have a fitted effect of over 50% in size; further: potency means the concentration at half of the fitted maximal effect
Outline: (§1)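 Cells + reagent dispensed (600 cells/well, HEK293) → 5 h at 37 C/5% CO2 → 23 nL compound in DMSO pinned → 40 h at 37 C → luminescence read at 0, 8, 16, 24, 32, 40 h.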

[2] = qHTS RealTime-Glo MT Cell Viability Assay in HepG2 cells - 8 hour (AID 1224873); further: nearly all actives have a fitted effect of over 55% in size
Outline: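 HepG2 cells (600/well) mixed with RealTime-Glo MT reagent, settled 5 h at 37 C/5% CO2 before compound addition. Nonlytic NanoLuc luminescence from viable-cell prosubstrate reduction read repeatedly during 40 h treatment at 37 C.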

[3] = A CellTox Green Cytotoxicity Assay to monitor cytotoxicity in HEK293 cells - 24 hour (AID 1224875); further: nearly all actives have a fitted effect of over 45% in size; further: potency means the concentration at half of the fitted maximal effect
Outline: (§2)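 Seeding of HEK293 cells together with cytotoxicity dye preceded a 5 h incubation at 37 C/5% CO2. Test compounds in DMSO were then added and fluorescence monitored across 40 h.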

[4] = qHTS RealTime-Glo MT Cell Viability Assay in HepG2 cells - 32 hour (AID 1224877); further: nearly all actives have a fitted effect of over 55% in size; further: potency means the concentration at half of the fitted maximal effect
Outline: (§3)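 Real-time, nonlytic viability: 600 HepG2 cells/well mixed with NanoLuc enzyme plus prosubstrate; 5 h settle, compound (DMSO) added by pintool; luminescence monitored over 40 h at 37 C.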

[5] = A CellTox Green Cytotoxicity Assay to monitor cytotoxicity in HepG2 cells - 40 hour (AID 1224879); further: nearly all actives have a fitted effect of over 40% in size; further: potency means the concentration at half of the fitted maximal effect
Outline: (§4)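 Nonlytic assay: viable cells exclude the dye, so fluorescence scales with cell death. HepG2 at 600 cells/well, compounds added after 5 h, signal read across 40 h.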

[6] = A CellTox Green Cytotoxicity Assay to monitor cytotoxicity in HEK293 cells - 32 hour (AID 1224881); further: nearly all actives have a fitted effect of over 40% in size; further: potency means the concentration at half of the fitted maximal effect
Outline: as §2

[7] = qHTS RealTime-Glo MT Cell Viability Assay in HepG2 cells - 16 hour (AID 1224885); further: nearly all actives have a fitted effect of over 50% in size
Outline: as §3

[8] = qHTS RealTime-Glo MT Cell Viability Assay in HEK293 cells - 24 hour (AID 1224886); further: nearly all actives have a fitted effect of over 50% in size; further: potency means the concentration at half of the fitted maximal effect
Outline: as §1

[9] = qHTS RealTime-Glo MT Cell Viability Assay in HEK293 cells - 8 hour (AID 1224887); further: nearly all actives have a fitted effect of over 50% in size; further: potency means the concentration at half of the fitted maximal effect
Outline: (§5)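 Tox21 screen in HEK293 using RealTime-Glo MT chemistry, with cells and reagent co-dispensed. Luminescence proportional to viable cell number was captured at intervals during 40 h compound exposure at 37 C.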

[10] = qHTS RealTime-Glo MT Cell Viability Assay in HepG2 cells - 0 hour (AID 1224889); further: nearly all actives have a fitted effect of over 50% in size
Outline: as §3

[11] = A CellTox Green Cytotoxicity Assay to monitor cytotoxicity in HepG2 cells - 16 hour (AID 1224876); further: nearly all actives have a fitted effect of over 45% in size; further: potency means the concentration at half of the fitted maximal effect
Outline: as §4

[12] = A CellTox Green Cytotoxicity Assay to monitor cytotoxicity in HepG2 cells - 24 hour (AID 1224878); further: nearly all actives have a fitted effect of over 45% in size; further: potency means the concentration at half of the fitted maximal effect
Outline: as §4

[13] = A CellTox Green Cytotoxicity Assay to monitor cytotoxicity in HepG2 cells - 0 hour (AID 1224882); further: nearly all actives have a fitted effect of over 35% in size
Outline: as §4

[14] = A CellTox Green Cytotoxicity Assay to monitor cytotoxicity in HepG2 cells - 32 hour (AID 1224883); further: nearly all actives have a fitted effect of over 50% in size; further: potency means the concentration at half of the fitted maximal effect
Outline: as §4

[15] = A CellTox Green Cytotoxicity Assay to monitor cytotoxicity in HEK293 cells - 16 hour (AID 1224888); further: nearly all actives have a fitted effect of over 35% in size; further: potency means the concentration at half of the fitted maximal effect
Outline: as §2

[16] = A CellTox Green Cytotoxicity Assay to monitor cytotoxicity in HepG2 cells - 8 hour (AID 1224890); further: nearly all actives have a fitted effect of over 45% in size; further: potency means the concentration at half of the fitted maximal effect
Outline: as §4

[17] = A CellTox Green Cytotoxicity Assay to monitor cytotoxicity in HEK293 cells - 8 hour (AID 1224884); further: nearly all actives have a fitted effect of over 35% in size
Outline: as §2

[18] = qHTS RealTime-Glo MT Cell Viability Assay in HEK293 cells - 40 hour (AID 1224874); conditions: RealTime-Glo luminescence; max response: stronger effect = lower value; further: nearly all actives have a fitted effect of over 50% in size; further: potency means the concentration at half of the fitted maximal effect
Outline: as §5

[19] = qHTS RealTime-Glo MT Cell Viability Assay in HEK293 cells - 0 hour (AID 1224880)
Outline: as §5
On the % scale 0 is the no-effect control and ±100 the full control effect.

S=c1[nH]c2ccccc2s1
active: Potency [3] 43.6 µM | Potency [6] 49 µM
inactive: Potency [1] | Potency [2] | Potency [4] | Potency [5] | Potency [7] | Potency [8] | Potency [9] | Potency [10]

O=C(NO)C1(NS(=O)(=O)c2ccc(Oc3ccc(F)cc3)cc2)CCOCC1
inactive: Potency [1] | Potency [2] | Potency [3] | Potency [11] | Potency [12] | Potency [5] | Potency [6] | Potency [13] | Potency [14] | Potency [7] | Potency [8] | Potency [9] | Potency [15] | Potency [10] | Potency [16]

Cc1c(C)c2c(c(C)c1OC(=O)CCC(=O)O)CC[C@@](C)(CCC[C@H](C)CCC[C@H](C)CCCC(C)C)O2
active: Potency [4] 55.6 µM
inactive: Potency [1] | Potency [2] | Potency [3] | Potency [11] | Potency [6] | Potency [13] | Potency [17] | Potency [7] | Potency [9] | Potency [15] | Potency [16]

C=C(C)C(=O)OCC[N+](C)(C)C
inactive: Potency [1] | Potency [2] | max response [18] -0.113% | Potency [11] | Potency [4] | Potency [12] | Potency [5] | Potency [19] | Potency [13] | Potency [14] | Potency [17] | Potency [7] | Potency [8] | Potency [9] | Potency [15] | Potency [10] | Potency [16]

O=C(N/N=C/c1ccccc1O)c1ccncc1
inactive: Potency [1] | Potency [2] | Potency [3] | Potency [11] | Potency [4] | Potency [12] | Potency [5] | Potency [19] | Potency [6] | Potency [13] | Potency [14] | Potency [17] | Potency [7] | Potency [15] | Potency [10] | Potency [16]

C[C@H]1[C@H]2CC[C@H]3[C@@H]4CC=C5C[C@@H](N(C)C)CC[C@]5(C)[C@H]4CC[C@]23CN1C
inactive: Potency [1] | Potency [2] | Potency [3] | Potency [5] | Potency [19] | Potency [6] | Potency [14] | Potency [17] | Potency [7] | Potency [9] | Potency [15] | Potency [10]

O=C(Nc1cccc(C(F)(F)F)c1)c1cc(Br)cc(Br)c1O
inactive: Potency [2] | Potency [3] | Potency [11] | Potency [6] | Potency [13] | Potency [17] | Potency [9] | Potency [15] | Potency [16]
active: Potency [18] 3.89 µM | Potency [12] 19.5 µM | Potency [5] 19.5 µM | Potency [14] 17.4 µM | Potency [8] 4.9 µM

CC(C)(C)CC(C)(C)c1ccc(OCCOCC[N+](C)(C)Cc2ccccc2)cc1
active: Potency [1] 24.5 µM and 21.3 µM | Potency [18] 9.76 µM and 8.49 µM | Potency [11] 48.9 µM and 19 µM | Potency [4] 34.6 µM and 9.52 µM | Potency [12] 38.9 µM and 15.1 µM | Potency [5] 24.5 µM and 10.7 µM | Potency [6] 38.9 µM and 21.3 µM | Potency [14] 27.5 µM and 15.1 µM | Potency [15] 48.9 µM and 26.8 µM | Potency [16] 26.8 µM
inactive: Potency [13] | Potency [10]

Cc1cccc2c1cc1ccc3cccc4ccc2c1c34
inactive: Potency [2] | Potency [11] | Potency [4] | Potency [12] | Potency [5] | Potency [13] | Potency [7] | Potency [10] | Potency [16]

O=C(OCC(COC(=O)c1ccccc1)(COC(=O)c1ccccc1)COC(=O)c1ccccc1)c1ccccc1
active: Potency [1] 43.6 µM | Potency [18] 48.9 µM | Potency [8] 48.9 µM | Potency [9] 24.5 µM
inactive: Potency [11] | Potency [4] | Potency [12] | Potency [5] | Potency [13] | Potency [14] | Potency [17] | Potency [7] | Potency [10] | Potency [16]

O=C1CCCc2c1cc1ccc3cccc4ccc2c1c34
inactive: Potency [3] | Potency [11] | Potency [4] | Potency [12] | Potency [5] | Potency [19] | Potency [13] | Potency [14] | Potency [17] | Potency [7] | Potency [15] | Potency [10] | Potency [16]
active: Potency [18] 9.89 µM | Potency [8] 8.82 µM

CC(C)(C)CC(C)(C)c1ccc(O)c(Cc2ccc(Cl)cc2Cl)c1
inactive: Potency [19] | Potency [13] | Potency [17] | Potency [10]
active: Potency [1] 21.3 µM | Potency [18] 23.9 µM | Potency [3] 26.8 µM | Potency [6] 23.9 µM | Potency [8] 23.9 µM | Potency [9] 23.9 µM

CN(C/C=C/C#CC(C)(C)C)Cc1cccc2ccccc12
inactive: Potency [2] | Potency [11] | Potency [4] | Potency [12] | Potency [5] | Potency [19] | Potency [13] | Potency [14] | Potency [17] | Potency [10] | Potency [16]

COCCCC/C(=N\OCCN)c1ccc(C(F)(F)F)cc1
active: Potency [5] 26.8 µM
inactive: Potency [2] | Potency [3] | Potency [19] | Potency [6] | Potency [13] | Potency [17] | Potency [9] | Potency [15] | Potency [10] | Potency [16]

Oc1ccc2c(c1)-c1ccccc1C2
active: Potency [12] 49 µM | Potency [5] 49 µM | Potency [14] 49 µM
inactive: Potency [1] | Potency [4] | Potency [19] | Potency [13] | Potency [15] | Potency [10]

Nc1ccc(N)c2ccccc12
active: Potency [1] 54.9 µM | Potency [11] 54.9 µM | Potency [12] 54.9 µM | Potency [5] 54.9 µM | Potency [14] 54.9 µM | Potency [9] 24.5 µM
inactive: Potency [3] | Potency [19] | Potency [13] | Potency [17] | Potency [15] | Potency [10] | Potency [16]

Cc1cc(CCN2CCN(c3nsc4ccccc34)CC2)cc2c1NC(=O)CC2(C)C
inactive: Potency [19] | Potency [13] | Potency [10] | Potency [16]
active: Potency [1] 13.8 µM | Potency [18] 6.92 µM | Potency [3] 49 µM | Potency [4] 54.9 µM | Potency [6] 49 µM | Potency [8] 6.92 µM | Potency [9] 21.9 µM | Potency [15] 49 µM

Source: PubChem BioAssay (Tox21)
